The results in this text go back to publication PMC12820563, “FoxP3 forms a head-to-head dimer in vivo and stabilizes its multimerization on adjacent microsatellites”.

Over roughly 16,000 sequences, “rpm ratio (pull-down/input)” has its median near 0.94; the highest 2% begin near 1.7. Many of the other results were omitted from the sample, so the highest values are more common in it than they were.

This experiment has as its target T1, MBP-FoxP1dN (Mus musculus, UniProt P58462 326-579).
T1 sequence: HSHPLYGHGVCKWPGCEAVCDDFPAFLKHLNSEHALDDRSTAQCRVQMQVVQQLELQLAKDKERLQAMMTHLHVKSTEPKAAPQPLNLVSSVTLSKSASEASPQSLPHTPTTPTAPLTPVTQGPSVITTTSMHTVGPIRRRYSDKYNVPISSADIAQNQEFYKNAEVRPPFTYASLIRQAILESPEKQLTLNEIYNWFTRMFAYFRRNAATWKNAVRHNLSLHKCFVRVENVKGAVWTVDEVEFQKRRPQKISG
Briefly: PD-seq (MBP pull-down with sequencing); 20 mM Tris-HCl pH 7.5, 100 mM NaCl, 1.5 mM MgCl2, 0.4 uM protein, 0.1 uM dsDNA library, 30 min, room temperature, amylose pull-down; high values mean tight binding. The following applies: protein: recombinant; tags: His6-MBP; chain copies: 2; dsDNA, one strand shown. A digest of the protocol:
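Binding is the reads-per-million enrichment of pull-down relative to input, pooled across replicates. For this, 0.4 µM His6-MBP-tagged mouse FoxP3 or FoxP1 fragment lacking the N-terminus, made in E. coli, was incubated with 0.1 µM Klenow-filled double-stranded degenerate DNA library for 30 min at room temperature in Tris pH 7.5 buffer with NaCl and MgCl2. Complexes bound to amylose resin were washed three times before proteinase K released the DNA for PCR barcoding and Illumina sequencing.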
Consider “GATGATTGTTCTCCCAGCTGATGAATTACCCGGTTCGAGTAAACAAATTTTCCTAATCTTTCTGTTCAAGCGCCATCTAC”, for which the binding signal was 0.848 RPM ratio (pull-down/input).

“GATGATTGTTCTCCCAGCTGATGAATTTGTCAAATCGAGTAAACAAATTTTCCTAATCTTTCTGTTCAAGCGCCATCTAC”: the binding signal was 1.17 RPM ratio (pull-down/input).

On to “GATGATTGTTCTCCCAGCTGATGAATTGTATTGATCGAGTAAACAAATTTTCCTAATCTTTCTGTTCAAGCGCCATCTAC”, for which the binding signal is 2.22 RPM ratio (pull-down/input).

Regarding “GATGATTGTTCTCCCAGCTGATGAATTTAGTCTCTCGAGTAAACAAATTTTCCTAATCTTTCTGTTCAAGCGCCATCTAC”, the binding signal is 0.934 RPM ratio (pull-down/input).

Regarding “GATGATTGTTCTCCCAGCTGATGAATTACACAAATCGAGTAAACAAATTTTCCTAATCTTTCTGTTCAAGCGCCATCTAC”, the binding signal is 1.77 RPM ratio (pull-down/input).

In the case of “GATGATTGTTCTCCCAGCTGATGAATTTGAGTTATCGAGTAAACAAATTTTCCTAATCTTTCTGTTCAAGCGCCATCTAC”, the binding signal is 1.04 RPM ratio (pull-down/input).

On to “GATGATTGTTCTCCCAGCTGATGAATTTGCTTTATCGAGTAAACAAATTTTCCTAATCTTTCTGTTCAAGCGCCATCTAC”, for which the binding signal was 1.1 RPM ratio (pull-down/input).

For “GATGATTGTTCTCCCAGCTGATGAATTCTCTGTTTCGAGTAAACAAATTTTCCTAATCTTTCTGTTCAAGCGCCATCTAC”, the binding signal was 0.91 RPM ratio (pull-down/input).

On to “GATGATTGTTCTCCCAGCTGATGAATTGGTGTGTTCGAGTAAACAAATTTTCCTAATCTTTCTGTTCAAGCGCCATCTAC”, for which the binding signal is 1.34 RPM ratio (pull-down/input).

Consider “GATGATTGTTCTCCCAGCTGATGAATTGCTATGTTCGAGTAAACAAATTTTCCTAATCTTTCTGTTCAAGCGCCATCTAC”, for which the binding signal was 1.24 RPM ratio (pull-down/input).

“GATGATTGTTCTCCCAGCTGATGAATTTGTATCATCGAGTAAACAAATTTTCCTAATCTTTCTGTTCAAGCGCCATCTAC”: the binding signal is 1.51 RPM ratio (pull-down/input).

As for “GATGATTGTTCTCCCAGCTGATGAATTGCACACATCGAGTAAACAAATTTTCCTAATCTTTCTGTTCAAGCGCCATCTAC”, the binding signal was 1.31 RPM ratio (pull-down/input).

On to “GATGATTGTTCTCCCAGCTGATGAATTGGATTCTTCGAGTAAACAAATTTTCCTAATCTTTCTGTTCAAGCGCCATCTAC”, for which the binding signal was 0.813 RPM ratio (pull-down/input).

For the sequence “GATGATTGTTCTCCCAGCTGATGAATTCGCCCGATCGAGTAAACAAATTTTCCTAATCTTTCTGTTCAAGCGCCATCTAC”, the binding signal was 0.901 RPM ratio (pull-down/input).

For the sequence “GATGATTGTTCTCCCAGCTGATGAATTGACGCTTTCGAGTAAACAAATTTTCCTAATCTTTCTGTTCAAGCGCCATCTAC”, the binding signal is 1.33 RPM ratio (pull-down/input).

As to “GATGATTGTTCTCCCAGCTGATGAATTTTGTTATTCGAGTAAACAAATTTTCCTAATCTTTCTGTTCAAGCGCCATCTAC”, the binding signal was 2.37 RPM ratio (pull-down/input).

In the case of “GATGATTGTTCTCCCAGCTGATGAATTATATTAATCGAGTAAACAAATTTTCCTAATCTTTCTGTTCAAGCGCCATCTAC”, the binding signal was 1.1 RPM ratio (pull-down/input).

For “GATGATTGTTCTCCCAGCTGATGAATTGGAACGTTCGAGTAAACAAATTTTCCTAATCTTTCTGTTCAAGCGCCATCTAC”, the binding signal is 0.904 RPM ratio (pull-down/input).

“GATGATTGTTCTCCCAGCTGATGAATTGTGTTCTTCGAGTAAACAAATTTTCCTAATCTTTCTGTTCAAGCGCCATCTAC”: the binding signal was 1.33 RPM ratio (pull-down/input).

As to “GATGATTGTTCTCCCAGCTGATGAATTCGTCGTGTCGAGTAAACAAATTTTCCTAATCTTTCTGTTCAAGCGCCATCTAC”, the binding signal was 0.922 RPM ratio (pull-down/input).

Turning to “GATGATTGTTCTCCCAGCTGATGAATTATCCCTGTCGAGTAAACAAATTTTCCTAATCTTTCTGTTCAAGCGCCATCTAC”, the binding signal was 0.907 RPM ratio (pull-down/input).

Take “GATGATTGTTCTCCCAGCTGATGAATTCTTTTTGTCGAGTAAACAAATTTTCCTAATCTTTCTGTTCAAGCGCCATCTAC”: the binding signal was 0.964 RPM ratio (pull-down/input).

On to “GATGATTGTTCTCCCAGCTGATGAATTACGTCGCTCGAGTAAACAAATTTTCCTAATCTTTCTGTTCAAGCGCCATCTAC”, for which the binding signal was 1.02 RPM ratio (pull-down/input).

Turning to “GATGATTGTTCTCCCAGCTGATGAATTCGTATTGTCGAGTAAACAAATTTTCCTAATCTTTCTGTTCAAGCGCCATCTAC”, the binding signal is 2.07 RPM ratio (pull-down/input).

As for “GATGATTGTTCTCCCAGCTGATGAATTGGATGCGTCGAGTAAACAAATTTTCCTAATCTTTCTGTTCAAGCGCCATCTAC”, the binding signal is 1.29 RPM ratio (pull-down/input).

For “GATGATTGTTCTCCCAGCTGATGAATTTCCTACCTCGAGTAAACAAATTTTCCTAATCTTTCTGTTCAAGCGCCATCTAC”, the binding signal was 0.823 RPM ratio (pull-down/input).

As to “GATGATTGTTCTCCCAGCTGATGAATTATCGGCTTCGAGTAAACAAATTTTCCTAATCTTTCTGTTCAAGCGCCATCTAC”, the binding signal is 0.859 RPM ratio (pull-down/input).

Take “GATGATTGTTCTCCCAGCTGATGAATTTTTACTATCGAGTAAACAAATTTTCCTAATCTTTCTGTTCAAGCGCCATCTAC”: the binding signal was 1.1 RPM ratio (pull-down/input).

Regarding “GATGATTGTTCTCCCAGCTGATGAATTATTTGCATCGAGTAAACAAATTTTCCTAATCTTTCTGTTCAAGCGCCATCTAC”, the binding signal is 1.89 RPM ratio (pull-down/input).

With “GATGATTGTTCTCCCAGCTGATGAATTCGATCCGTCGAGTAAACAAATTTTCCTAATCTTTCTGTTCAAGCGCCATCTAC”, the binding signal was 0.886 RPM ratio (pull-down/input).

Regarding “GATGATTGTTCTCCCAGCTGATGAATTTCTTGTTTCGAGTAAACAAATTTTCCTAATCTTTCTGTTCAAGCGCCATCTAC”, the binding signal is 1.14 RPM ratio (pull-down/input).

With “GATGATTGTTCTCCCAGCTGATGAATTGTTTCCTTCGAGTAAACAAATTTTCCTAATCTTTCTGTTCAAGCGCCATCTAC”, the binding signal is 1.44 RPM ratio (pull-down/input).
